The full list was thinned out, with hits kept by preference.
TTR transcr act = increases transthyretin transcription | activation, % at 16.7 µM | actives 1.3% (n = 92,000) | SH-SY5Y TTR promoter Gaussia luciferase, luminescence; 100% = recombinant luciferase protein wells;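 active = activation above the mean of all tested compounds plus 3 SD, cut at about 9.5% in these data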;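 note: cells exposed to compounds for one day before reading; 0% = median of all test compound wells on the plate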
HuH7 TTR inh = counter-screen for TTR activators: TTR transcription inhibitors in HuH7 cells; shares compounds with TTR transcr act; HuH7 TTR promoter-Gaussia luciferase reporter, luminescence; inhibition, % at 16.7 µM; actives 4% (n = 1,100);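 active = average inhibition above the solvent-only control wells' mean plus 3 SD, cut at about 15% in these data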;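 note: 0% = cells with DMSO only and 100% = cells with inhibitor control FD; inhibitors lower well luminescence so higher value means more inhibition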
TTR up confirm = confirmation of human transthyretin transcription activators. 1,100 tested, under 10 active. AID 1117280. SHSY5Y TTR promoter Gaussia luciferase, luminescence; 100% = purified Lucia enzyme wells, no cells. activation, % at 16.7 µM. shares compounds with TTR transcr act;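 active = mean activation above a set limit taken from the earlier primary screen, cut at about 11% in these data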;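 note: 0% = DMSO-treated cells and 100% = recombinant Lucia luciferase without cells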
* marks the source's active call; other numbers are inactive results; . = no result given.

SMILES	TTR transcr act	HuH7 TTR inh	TTR up confirm
O=C(NC1CCN(Cc2ccccc2)CC1)c1ccccc1Cl	1	.	.
CCOC(=O)c1nnn(-c2ccccc2C#N)c1C	-1	.	.
CCCCn1nc2cc(C(=O)N(CC)c3ccc(OC)cc3)ccc2c1OCC	13*	-7	0
Cc1nn(C)c(C)c1S(=O)(=O)N1CCCC(C(=O)NCCc2ccc(Cl)cc2)C1 (configuration not stated)	-2	.	.
COc1cc(NC(=S)N(C)CCC#N)c(OC)cc1Cl	11*	-6	-1
Cc1noc(C)c1COc1ccc(C(=O)Nc2ccccc2)cc1	0	.	.
COc1cccc(NC(=O)Cc2cccs2)c1	-2	.	.
O=[N+]([O-])c1ccc(Sc2cccc3cccnc23)c2cccnc12	1	.	.
O=C(COC(=O)/C=C/c1cccc(C(F)(F)F)c1)NC(=O)NC1CCCC1	0	.	.
COc1cc(C2Nc3ccc4ncccc4c3C3=C2C(=O)CCC3)cc(OC)c1O (configuration not stated)	-1	.	.
O=C(O)CSCC(=O)Nc1cccc2ccccc12	10.0*	-6	0
COC(=O)c1ccc(N2CCOCC2)c(NC(=O)c2cccnc2)c1	-1	.	.
Cc1ccc(N(CC(=O)NCC2CCCO2)C(=O)CCC(=O)Nc2nccs2)cc1C (configuration not stated)	0	.	.
COC(=O)CC1C(=O)NCCN1C(=S)Nc1cccc(C)c1 (configuration not stated)	2	.	.
COc1ccc(/C=N/n2c(C)nnc2C)c(OC)c1OC	10*	-6	0
O=C(CN(C(=O)OCC1c2ccccc2-c2ccccc21)[C@@H](Cc1ccccc1)C(=O)O)OCc1ccc(C(=O)NCc2ccccc2)cc1	12*	-21	2
C[C@H](CO)N1C[C@H](C)[C@@H](CN(C)S(=O)(=O)c2ccc3ccccc3c2)OCc2cn(nn2)CCCC1=O	0	.	.
O=C(Cn1c(=O)[nH]c2ccccc2c1=O)N1CCN(c2cccc(Cl)c2)CC1	0	.	.
COc1ccc(OC)c(NC(=O)Cn2c(-c3ccc(Cl)cc3)noc2=O)c1	1	.	.
CCN(CC)C(=O)C1=C(C)N(Cc2ccc(OC)cc2)C(=O)C(CC(=O)NCc2cccc3ccccc23)C1 (configuration not stated)	2	.	.
Cc1noc(C)c1COC(=O)c1cc(=O)[nH]c2ccccc12	31*	-17	0
Cc1cccc(C)c1NC(=O)COC(=O)c1cc(=O)[nH]c2ccccc12	-2	.	.
COc1ccc(N=Cc2c[nH][nH]c2=O)cc1	-1	.	.
COc1cccc(/C=N/NC(=O)c2ccccc2)c1OS(=O)(=O)c1ccccc1	1	.	.
Cc1cccc(NC(c2ccc(O)cc2)c2ccc3ccc(C)nc3c2O)n1 (configuration not stated)	15*	20*	0
SMILES	TTR transcr act	HuH7 TTR inh	TTR up confirm
CSCC(C)N1CCC(n2nccc2NC(=O)CCOc2ccccc2)CC1 (configuration not stated)	0	.	.
COc1ccc2cc(-c3cn(C(=O)N(c4ccccc4)c4ccccc4)nn3)ccc2c1	-2	.	.
CNC(=O)c1ccsc1NC(=O)c1ccc(Cl)s1	-1	.	.
CCC(=O)c1ccc(OCC(=O)N(C)CC(=O)Nc2cccc(F)c2)cc1	10.0*	-14	0
C=CCn1cc(C(=O)N2CCN(c3ccccc3)CC2)c(=O)c2cc(S(=O)(=O)N3CCCC3)ccc21	1	.	.
COc1ccc(N2CCN(C(=O)c3ccc4c(c3)OCO4)CC2)cc1	21*	-13	1
COc1ccc2oc(C(=O)OCC(=O)N3C(C)CCCC3C)c(C)c2c1 (configuration not stated)	-1	.	.
O=C1NC(Cc2ccccc2)c2nc3cc(F)ccc3c(=O)n2-c2ccccc21 (configuration not stated)	4	.	.
CCC1CCCCN1C(=O)CSC1=NN2CCCC(=O)N=C2S1 (configuration not stated)	-1	.	.
O=C(N/N=C/c1ccccc1O)c1cc[n+]([O-])cc1	3	.	.
CCOC(=O)N1CCC(NC(=O)c2cc(C(=O)Nc3cccc(C(F)(F)F)c3)ccc2CO)CC1	-2	.	.
O=C(O)c1ccccc1SC1CC(=O)N(c2cccc3ccccc23)C1=O (configuration not stated)	1	.	.
COC(=O)[C@]12C[C@H](CC(=O)NCc3cccc4ccccc34)C(=O)N(Cc3ccccc3)C1=C[C@H](COCc1ccccc1)O[C@@H]2C	-1	.	.
COc1ccc(Oc2c(OC)cc([N+](=O)[O-])c3ncccc23)cc1	0	.	.
CN(C)CCNc1c2c(nc3nnnn13)CCCC2	-1	.	.
O=P(O)(CCc1ccccc1)C(O)c1ccccc1 (configuration not stated)	-3	.	.
C=CC[C@@H](CC(=O)NCCO)C(=O)N[C@@H](C)COC(=O)[C@@H](CC=C)Cc1ccc(F)cc1	21*	-15	0
C=CC(=O)NC1CCCCN(C(C)C)C1=O (configuration not stated)	12*	-11	-1
CCOC(=O)c1c(C)n2c3c(cc(C)cc13)CCC2	1	.	.
CCCCNc1nc2sc3c(c2c(=O)n1-c1cccc(Cl)c1)CCN(C)C3	102*	-9	1
CCC[C@H]1[C@@H](NC(=O)c2ccc(N(C)C)cc2)CC[C@@]23CCCN2C(=O)CCC[C@@H]13	0	.	.
COc1cccc(C(C)(O)c2nc(-c3cccc(C(=O)O)c3)cs2)c1 (configuration not stated)	2	.	.
